Values without a mark were called inactive. Records with an inconclusive call do not appear. Calls of active or inactive are those of the source. Unless noted, calls follow the shape of the full dose curve.

Test [1] is described as follows: Nuclear factor erythroid 2-related factor 2/antioxidant responsive element (Nrf2/ARE) small molecule agonists: qHTS cell viability counter screen in human keratinocytes (AID 1919968; active = well fitted curve in the direction sought with a large enough effect in the repeat runs; an effect the other way counts as inactive or inconclusive; also: nearly all actives have a fitted effect of over 55% in size; also: potency is read from the fitted curve at half-maximal effect). In outline:
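Fluorescence read-out from CellTiter-Fluor after 1 h at 37 C. Wells held HaCaT-derived ARE-luciferase reporter cells (1,500/well) treated 23 h with DMSO-dissolved compounds. Run in the same wells as the luciferase agonist read.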
On the technique in general: qHTS replaces the single test concentration by a dilution series.

The nature of test [2]: Nuclear factor erythroid 2-related factor 2/antioxidant responsive element (Nrf2/ARE) small molecule agonists: luciferase reporter gene qHTS assay in human keratinocytes (AID 1919969). Also: nearly all actives have a fitted effect of over 35% in size. Also: potency is read from the fitted curve at half-maximal effect. In general terms: A reporter such as luciferase makes a cellular process visible.
Test [3] deals with Gonadotropin-releasing hormone receptor (Homo sapiens) (UniProt P30968). The test can be described thus: Human gonadotropin-releasing hormone receptor (GnRHR) small molecule agonists, calcium flux assay in GnRHR-HEK293 cells (AID 1920063). Also: nearly all actives have a fitted effect of over 35% in size. The gist of the method:
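Calcium-dye fluorescence, Ex/Em=480/540, recorded every 1 sec over 3 min after compound addition to GnRHR-HEK293 cells. Cells had been seeded 18 hours earlier and dye-loaded for 1 hour at 37 C. Fifteen concentrations, triplicates.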
Background: Calcium assays in cells follow changes in intracellular calcium, usually with a dye or a luminescent sensor.

The target in test [4] is KiSS-1 receptor (Homo sapiens) (UniProt Q969F8). The test can be described thus: Human kisspeptin (KISS1R) small molecule agonists, calcium flux assay in KISS1R-HEK293 cells (AID 1920064; active = well fitted curve in the direction sought with a large enough effect in the repeat runs; an effect the other way counts as inactive or inconclusive). The gist of the method: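 Calcium flux read-out: kinetic fluorescence at Ex/Em=480/540, 1 s intervals over 3 min, after pin-tool compound addition to dye-loaded KISS1R-HEK293 cells. Fifteen concentrations, triplicates.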

Test [5] in a line: G protein-coupled receptor (GPCR) small molecule agonists, calcium flux assay: HEK293 wild type cell line counter screen (AID 1920065). The gist of the method:
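Agonist mode; 18 h seeding at 37 C, 1 h dye load at 37 C; compounds pinned from DMSO, ATP as positive control; kinetic fluorescence 480/540 nm, 3 min, 1 s reads; 15 concentrations, triplicate.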

Test [6] can be described thus: p53 small molecule agonists, cell-based qHTS assay with human liver microsomes (AID 1963577). In outline:
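Compounds act here after metabolic activation: human liver microsomes and NADPH, both at 0.5 mg/mL final, were co-added to p53RE-bla cells. Incubation ran 16 h at 37 C, followed by LiveBLAzer detection.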

Test [7] in a line: p53 small molecule agonists, cell-based qHTS assay with rat liver microsomes (AID 1963578). In outline:
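Read-out is beta-lactamase reporter fluorescence (LiveBLAzer, 2 h, room temperature, dark) in p53RE-bla cells treated 16 h at 37 C with compound, rat liver microsomes and NADPH, both 0.5 mg/mL final.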

The nature of test [8]: p53 small molecule agonists, cell-based qHTS assay with human liver microsomes: qHTS cell viability counter screen (AID 1963579). Also: nearly all actives have a fitted effect of over 45% in size. Also: potency is read from the fitted curve at half-maximal effect. The gist of the method:
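Cells carrying the p53 response-element beta-lactamase reporter are treated for 16 h at 37 C with test compounds in the presence of human liver microsomes and NADPH (both 0.5 mg/mL final); ATP-based CellTiter-Glo luminescence then reports viability.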

Test [9] can be described thus: p53 small molecule agonists, cell-based qHTS assay with rat liver microsomes: qHTS cell viability counter screen (AID 1963580). Also: nearly all actives have a fitted effect of over 45% in size. Also: potency is read from the fitted curve at half-maximal effect. The gist of the method:
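Counter screen for cytotoxicity under metabolic activation: rat liver microsomes and NADPH, 0.5 mg/mL final each, added with compounds to p53RE-bla HCT-116 cells; 16 h at 37 C, then ATP luminescence read.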

Test [10] is described as follows: p53 small molecule agonists, cell-based qHTS assay: qHTS cell viability counter screen (AID 1963581). Also: nearly all actives have a fitted effect of over 45% in size. Also: potency is read from the fitted curve at half-maximal effect. The gist of the method:
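Cytotoxicity read-out: ATP-based luminescence (CellTiter-Glo, 30 min RT) measured in the same wells as the p53 reporter assay, HCT-116 p53RE-bla cells, 16 h compound exposure at 37 C.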

The target in test [11] is 5-hydroxytryptamine receptor 2A (Homo sapiens) (UniProt P28223). The test can be described thus: 5-hydroxytryptamine receptor 2A (HTR2A) small molecule antagonists, cell-based qHTS assay (AID 1963586). Also: nearly all actives have a fitted effect of over 45% in size. Also: potency is read from the fitted curve at half-maximal effect. In outline: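 CHO cells stably expressing human HTR2A were plated for 18 h at 37 C, then loaded with calcium dye for 1 h. Compounds were preincubated 5 min at room temperature before DOI (4 nM solution) was added. Kinetic fluorescence was read for 3 min.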

Test [12] shares this target. The test can be described thus: 5-hydroxytryptamine receptor 2A (HTR2A) small molecule agonists, cell-based qHTS assay (AID 1963587). Also: nearly all actives have a fitted effect of over 30% in size. Also: potency is read from the fitted curve at half-maximal effect. The gist of the method: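 HTR2A-CHO cells, plated 18 h at 37 C/5% CO2, dye-loaded 1 h at 37 C; compounds in DMSO added by pin tool (agonist mode). Intracellular calcium flux read as kinetic fluorescence on FDSS over 2 min at 1 s intervals.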

In test [13] the target is Muscarinic acetylcholine receptor M1 (Homo sapiens) (UniProt P11229). The test can be described thus: Cholinergic receptor muscarinic 1 (CHRM1) small molecule agonists, cell-based qHTS assay (AID 1963589). Also: nearly all actives have a fitted effect of over 35% in size. The gist of the method:
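Calcium flux read-out: kinetic fluorescence at 1 sec intervals after pin-tool compound addition to dye-loaded CHRM1-CHO cells (human M1). Agonist mode; 15 concentrations tested in triplicate independent runs.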

Test [14] in a line: cAMP Responsive Elements (CRE) small molecule agonists, cell-based qHTS assay (AID 1963590). In outline: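 Beta-lactamase reporter readout: LiveBLAzer B/G FRET substrate, 2 h at room temperature, added after 3 h compound treatment of CRE-bla HEK 293T cells at 37 C/5% CO2.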
A short description of test [15]: cAMP Responsive Elements (CRE) small molecule antagonists, cell-based qHTS assay (AID 1963591; active = well fitted inhibition curve with a large enough effect in the signal ratio in the repeat runs, not every such curve was filed as active; the % refers to the signal ratio). In outline: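 HEK293T CRE-bla; 18 h preincubation; compound pin-transfer; NKH477 0.25 uM final, 3 h, 37 C; LiveBLAzer FRET substrate 2 h RT.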
For test [16], the target named is Beta-2 adrenergic receptor (Homo sapiens) (UniProt P07550). The test can be described thus: Adrenergic beta2 receptor (ADRB2) small molecule antagonists, cell-based qHTS assay (AID 1963592). Also: series mostly up to about 92 µM; nearly all actives have a fitted effect of over 50% in size. The gist of the method: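 Assay format: CHO-ADRB2 cells, 18-20hr seeding at 37C/5% CO2, then compound plus 1nM isoproterenol agonist mix for 0.5hr RT. Homogeneous time-resolved fluorescence cAMP detection after 1hr, expressed as 665/615 nm ratio.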

The target in test [17] is D(2) dopamine receptor (Homo sapiens) (UniProt P14416). The test can be described thus: Dopamine D2 receptor (DRD2) small molecule agonists, cell-based qHTS assay (AID 1963594). Also: nearly all actives have a fitted effect of over 35% in size. In outline: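 HEK293 cells stably expressing DRD2 were cultured 24 h at 37 C, then given Ro20-1724 (0.1 mM final) and compounds for 10 min at room temperature. NKH477 (200nM) was then added for 30 min. cAMP was read by HTRF.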

The target of test [18] is Muscarinic acetylcholine receptor M1 (Homo sapiens) (UniProt P11229). The test can be described thus: Cholinergic receptor muscarinic 1 (CHRM1) small molecule antagonists, cell-based qHTS assay (AID 1963588). Also: nearly all actives have a fitted effect of over 40% in size. In outline:
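Compounds were tested at 15 concentrations in three independent runs. Dye-loaded CHRM1-CHO cells were exposed 5 min at room temperature before stimulation by acetylcholine added at 50nM. Intracellular calcium was read kinetically on FDSS for 3 min.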

The target of test [19] is D(2) dopamine receptor (Homo sapiens) (UniProt P14416). The test can be described thus: Dopamine D2 receptor (DRD2) small molecule antagonists, cell-based qHTS assay (AID 1963595; active = well fitted inhibition curve with a large enough effect in the signal ratio in the repeat runs, with a control signal flat; the % refers to the signal ratio; also: potency is read from the fitted curve at half-maximal effect). The gist of the method: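 HEK293 cells stably expressing DRD2 were preincubated with 0.1 mM Ro20-1724, then with compound for 10 min at room temperature. Cells were stimulated with 200 nM NKH477 plus 12 nM quinpirole for 30 min, and cAMP was read by HTRF.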

Chain of Beta-2 adrenergic receptor (Homo sapiens) (P07550 whole entry, looked up): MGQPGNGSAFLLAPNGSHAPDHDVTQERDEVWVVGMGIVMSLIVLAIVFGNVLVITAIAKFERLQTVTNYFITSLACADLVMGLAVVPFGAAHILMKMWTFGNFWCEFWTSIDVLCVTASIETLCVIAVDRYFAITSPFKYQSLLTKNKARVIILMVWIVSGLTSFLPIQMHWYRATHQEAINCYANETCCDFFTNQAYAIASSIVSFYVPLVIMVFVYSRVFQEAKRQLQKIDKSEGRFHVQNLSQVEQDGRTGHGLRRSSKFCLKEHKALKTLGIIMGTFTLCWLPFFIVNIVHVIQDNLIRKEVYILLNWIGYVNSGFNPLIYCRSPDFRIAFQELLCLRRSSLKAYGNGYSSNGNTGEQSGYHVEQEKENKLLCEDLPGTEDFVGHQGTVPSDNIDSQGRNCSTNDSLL
Chain of D(2) dopamine receptor (Homo sapiens) (P14416 whole entry, looked up): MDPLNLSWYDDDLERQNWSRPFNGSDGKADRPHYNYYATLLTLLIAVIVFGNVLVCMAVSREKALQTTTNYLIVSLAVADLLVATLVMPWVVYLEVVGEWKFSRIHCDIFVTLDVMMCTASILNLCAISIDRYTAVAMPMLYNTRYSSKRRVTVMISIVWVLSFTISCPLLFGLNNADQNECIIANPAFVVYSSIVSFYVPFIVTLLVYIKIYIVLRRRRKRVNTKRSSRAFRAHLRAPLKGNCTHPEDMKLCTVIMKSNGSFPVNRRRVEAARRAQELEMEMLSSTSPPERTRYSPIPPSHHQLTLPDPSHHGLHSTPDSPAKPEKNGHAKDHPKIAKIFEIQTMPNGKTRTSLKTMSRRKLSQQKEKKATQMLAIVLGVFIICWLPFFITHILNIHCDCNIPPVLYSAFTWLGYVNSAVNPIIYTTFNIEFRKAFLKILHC
Chain of Gonadotropin-releasing hormone receptor (Homo sapiens) (P30968 whole entry, looked up): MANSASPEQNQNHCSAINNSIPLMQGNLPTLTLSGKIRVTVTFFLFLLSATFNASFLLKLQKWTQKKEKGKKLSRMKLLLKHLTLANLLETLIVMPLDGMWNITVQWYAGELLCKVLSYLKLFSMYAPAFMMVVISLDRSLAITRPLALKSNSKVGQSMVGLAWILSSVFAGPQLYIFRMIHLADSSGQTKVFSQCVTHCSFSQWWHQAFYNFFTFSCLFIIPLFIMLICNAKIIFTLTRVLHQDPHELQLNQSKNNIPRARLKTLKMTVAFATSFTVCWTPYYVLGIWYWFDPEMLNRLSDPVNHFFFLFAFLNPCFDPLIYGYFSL
Chain of Muscarinic acetylcholine receptor M1 (Homo sapiens) (P11229 whole entry, looked up): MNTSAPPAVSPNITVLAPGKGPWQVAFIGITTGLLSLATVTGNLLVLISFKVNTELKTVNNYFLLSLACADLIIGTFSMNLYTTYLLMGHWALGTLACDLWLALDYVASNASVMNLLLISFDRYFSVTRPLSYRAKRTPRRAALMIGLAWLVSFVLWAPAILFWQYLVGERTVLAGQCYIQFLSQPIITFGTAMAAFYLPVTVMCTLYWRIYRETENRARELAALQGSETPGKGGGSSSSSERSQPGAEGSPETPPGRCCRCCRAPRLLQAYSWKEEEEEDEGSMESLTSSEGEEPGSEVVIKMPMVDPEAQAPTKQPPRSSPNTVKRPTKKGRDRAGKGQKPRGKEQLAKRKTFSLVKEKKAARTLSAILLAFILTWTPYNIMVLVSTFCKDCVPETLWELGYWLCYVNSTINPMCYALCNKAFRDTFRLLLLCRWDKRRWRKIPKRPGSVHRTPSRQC
Chain of 5-hydroxytryptamine receptor 2A (Homo sapiens) (P28223 whole entry, looked up): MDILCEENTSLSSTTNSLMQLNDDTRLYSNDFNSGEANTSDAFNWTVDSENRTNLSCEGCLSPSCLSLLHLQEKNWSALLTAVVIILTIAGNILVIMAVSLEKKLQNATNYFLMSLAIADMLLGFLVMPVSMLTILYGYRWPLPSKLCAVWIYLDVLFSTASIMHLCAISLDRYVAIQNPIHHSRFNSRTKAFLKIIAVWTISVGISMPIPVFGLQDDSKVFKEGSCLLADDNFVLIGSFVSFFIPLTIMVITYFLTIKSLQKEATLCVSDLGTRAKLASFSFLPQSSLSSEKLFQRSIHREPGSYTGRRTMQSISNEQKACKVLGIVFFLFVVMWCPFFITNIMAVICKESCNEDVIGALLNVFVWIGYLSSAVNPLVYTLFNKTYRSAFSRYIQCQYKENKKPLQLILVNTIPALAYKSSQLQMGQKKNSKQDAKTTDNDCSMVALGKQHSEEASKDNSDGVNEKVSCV
Chain of KiSS-1 receptor (Homo sapiens) (Q969F8 whole entry, looked up): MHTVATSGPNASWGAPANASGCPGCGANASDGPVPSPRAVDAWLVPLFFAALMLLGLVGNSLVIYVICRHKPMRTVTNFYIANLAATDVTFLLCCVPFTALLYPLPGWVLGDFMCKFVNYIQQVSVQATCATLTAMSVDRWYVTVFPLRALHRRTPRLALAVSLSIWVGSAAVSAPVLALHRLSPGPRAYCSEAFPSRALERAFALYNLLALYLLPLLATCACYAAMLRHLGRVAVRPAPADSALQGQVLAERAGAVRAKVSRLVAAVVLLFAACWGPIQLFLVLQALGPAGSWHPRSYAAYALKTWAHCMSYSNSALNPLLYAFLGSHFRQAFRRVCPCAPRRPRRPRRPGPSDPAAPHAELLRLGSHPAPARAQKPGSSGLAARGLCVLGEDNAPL

Regarding `C=CS(=O)(=O)O`, the Potency result in test [1], in [2], in [3], in test [6], in test [7] and in [8] was “inactive” each time. Also, the Potency entry in test [9], in test [10], in test [11], in test [12], in test [13] and in test [14] was “inactive” each time. For the same compound, the Potency result in test [15], in [16] and in test [17] was “inactive” each time. For the same compound, the outcome in test [4] and in test [5] was inactive.

As to `Cc1cccc(Oc2ccccc2)c1`, the Potency result in test [1], in test [2], in test [3], in test [6], in [7] and in test [8] was “inactive” throughout. The Potency entry in test [9], in test [10], in test [12], in [18], in test [15] and in [16] was “inactive” each time. Moreover, the Potency entry in test [17] and in test [19] was “inactive” throughout. In addition, the result in test [4] and in test [5] was inactive. Further, the Potency in test [11] was 0.001 µM (active).

Turning to `CCCCCCCCCCCCCC(=O)OCC`, the Potency result in test [1], in [2], in test [3], in [6], in test [7] and in [8] was “inactive” throughout. For the same compound, the Potency result in test [9], in test [10], in [11], in [12], in test [13] and in test [14] was “inactive” throughout. Further, the Potency entry in [15], in test [16], in test [17] and in [19] was “inactive” in each case. In addition, the outcome in test [4] and in [5] was inactive.

For `Cc1oc(-c2ccccc2)nc1CCOc1ccc(C[C@H](Nc2ccccc2C(=O)c2ccccc2)C(=O)O)cc1`, the Potency in test [1] is 30.6 µM (active); in test [8] it was 28.9 µM (active); in [9], 45.8 µM (active); in [10] it was 20.4 µM (active). Besides, the Potency entry in test [2], in test [3], in test [6], in [7], in [11] and in test [12] was “inactive” each time. The Potency entry in [18], in test [16], in test [17] and in test [19] was “inactive” throughout. Besides, the outcome in [4] and in test [5] was inactive.

Turning to `CCCCCCCC[P+](CCCCCCCC)(CCCCCCCC)CCCCCCCC`, the Potency in [1] is 4.83 µM (active); in test [8], 8.09 µM (active); in test [9], 20.3 µM (active); in [10], 2.56 µM (active); in test [12] it was 24.4 µM (active); in test [19], 13.6 µM (active). The Potency entry in [2], in test [3], in [6], in [7], in test [11] and in [18] was “inactive” throughout. In addition, the Potency entry in [13] and in test [16] was “inactive” each time. The outcome in [4] and in test [5] was inactive.

Turning to `C1CC(COCC2CO2)CCC1COCC1CO1` (centres undefined), the Potency entry in test [1], in test [3], in test [6], in test [7], in test [8] and in test [9] was “inactive” in each case. Moreover, the Potency entry in test [10], in [11], in test [12], in test [16] and in test [19] was “inactive” in each case. Moreover, the Potency in [2] is 61.1 µM (active). The result in test [4] and in test [5] was inactive.

With `CC1=NC(C)OC1C` (centres undefined), the Potency result in [1], in [3], in [6], in [7], in test [8] and in [9] was “inactive” throughout. Moreover, the Potency entry in test [10], in test [11], in [12], in test [18], in test [16] and in [17] was “inactive” in each case. Besides, the Potency in test [2] is 61.1 µM (active). Moreover, the result in test [4] and in test [5] was inactive.

On to `CCCCc1nc2cccnc2n1Cc1ccc(-c2ccccc2-c2nnn[nH]2)cc1`, for which the Potency result in test [1], in [2], in [3], in test [6], in [7] and in [8] was “inactive” throughout. Further, the Potency entry in test [9], in test [10], in test [11], in [12], in [18] and in [13] was “inactive” each time. Besides, the Potency result in [17] and in test [19] was “inactive” each time. Also, the result in [4] and in test [5] was inactive.

The values are drawn from PubChem BioAssay (Tox21).
